Reference: PubChem BioAssay AID1159580 (chemical genetic matrix, 2015)
Screen size: about 5,500 compounds; about 2,000 (36%) were called active. Another 18% or so got no clear call; they are omitted. Cut-off read from the data, not from the text of the source: active = normalized growth mostly below about 0.91 (no sharp cut-off); inconclusive = no clear call, values can overlap the other calls; inactive = mostly above about 0.92. The list shows a part of the results.

Experiment: chemical genetic growth profiling, strain panel (AID 1159580);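 note: tested at 20 µM; growth read once vehicle control cultures reached saturation at 30 °C; 1 = growth at the plate median or of vehicle wells; lower values mean less growth of the strain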
Conditions: growth OD
[1] = S. cerevisiae deletion strains, locus YAL013W, strain DEP1, stronger effect = lower value
[2] = S. cerevisiae deletion strains, locus YDR150W, strain NUM1, stronger effect = lower value
[3] = S. cerevisiae deletion strains, locus YGR078C, strain PAC10, stronger effect = lower value
[4] = S. cerevisiae deletion strains, locus YGR229C, strain SMI1, stronger effect = lower value
[5] = S. cerevisiae deletion strains, locus YMR307W, strain GAS1, stronger effect = lower value
[6] = S. cerevisiae deletion strains, locus YNL128W, strain TEP1, stronger effect = lower value
[7] = S. cerevisiae deletion strains, locus YNL153C, strain GIM3, stronger effect = lower value
[8] = S. cerevisiae deletion strains, locus YNL322C, strain KRE1, stronger effect = lower value
[9] = S. cerevisiae deletion strains, locus YPL241C, strain CIN2, stronger effect = lower value

Measured: normalized growth

CC(=O)OC1CC(OC(C)=O)C2(C)C(CC(OC(C)=O)C3(C)C2CCC2(C)C(c4ccoc4)OC(=O)C4OC423)C1(C)C (stereo not drawn)
inactive: [1] 0.995 | S. cerevisiae deletion strains, locus YBR021W, strain FUR4, stronger effect = lower value 0.986 | S. cerevisiae deletion strains, locus YBR229C, strain ROT2, stronger effect = lower value 0.984 | S. cerevisiae deletion strains, locus YCL029C, strain bik1, stronger effect = lower value 0.984 | S. cerevisiae deletion strains, locus YDL035C, strain GPR1, stronger effect = lower value 0.97 | S. cerevisiae deletion strains, locus YDL074C, strain BRE1, stronger effect = lower value 1.03 | S. cerevisiae deletion strains, locus YDL101C, strain DUN1, stronger effect = lower value 0.978 | S. cerevisiae deletion strains, locus YDL134C, strain PPH21, stronger effect = lower value 1 | S. cerevisiae deletion strains, locus YDL185W, strain tfp1, stronger effect = lower value 0.986 | S. cerevisiae deletion strains, locus YDL192W, strain arf1, stronger effect = lower value 0.99 | S. cerevisiae deletion strains, locus YDR101C, strain arx1, stronger effect = lower value 0.981 | [2] 1 | S. cerevisiae deletion strains, locus YDR162C, strain NBP2, stronger effect = lower value 1.01 | S. cerevisiae deletion strains, locus YDR318W, strain mcm21, stronger effect = lower value 0.986 | S. cerevisiae deletion strains, locus YDR388W, stronger effect = lower value 0.988 | S. cerevisiae deletion strains, locus YDR502C, strain sam2, stronger effect = lower value 1 | S. cerevisiae deletion strains, locus YEL061C, strain CIN8, stronger effect = lower value 0.995 | S. cerevisiae deletion strains, locus YER110C, stronger effect = lower value 0.977 | S. cerevisiae deletion strains, locus YER155C, strain BEM2, stronger effect = lower value 0.976 | S. cerevisiae deletion strains, locus YER167W, strain BCK2, stronger effect = lower value 0.973 | S. cerevisiae deletion strains, locus YGL078C, strain dbp3, stronger effect = lower value 1 | S. cerevisiae deletion strains, locus YGL086W, strain mad1, stronger effect = lower value 0.99 | S. cerevisiae deletion strains, locus YGL248W, strain PDE1, stronger effect = lower value 1 | [3] 1.04 | S. cerevisiae deletion strains, locus YGR135W, strain pre9, stronger effect = lower value 1.02 | [4] 0.997 | S. cerevisiae deletion strains, locus YGR252W, strain gcn5, stronger effect = lower value 0.951 | S. cerevisiae deletion strains, locus YHR030C, strain SLT2, stronger effect = lower value 0.984 | S. cerevisiae deletion strains, locus YHR079C, strain IRE1 (second series), stronger effect = lower value 0.99 | S. cerevisiae deletion strains, locus YHR094C, strain hxt1, stronger effect = lower value 0.984 | S. cerevisiae deletion strains, locus YHR129C, strain ARP1, stronger effect = lower value 0.997 | S. cerevisiae deletion strains, locus YHR200W, strain rpn10, stronger effect = lower value 0.99 | S. cerevisiae deletion strains, locus YIL066C, strain RNR3, stronger effect = lower value 0.986 | S. cerevisiae deletion strains, locus YIL073C, strain SPO22, stronger effect = lower value 0.954 | S. cerevisiae deletion strains, locus YIL125W, strain kgd1, stronger effect = lower value 0.983 | S. cerevisiae deletion strains, locus YIR030C, strain dcg1, stronger effect = lower value 0.984 | S. cerevisiae deletion strains, locus YJL095W, strain BCK1, stronger effect = lower value 1.03 | S. cerevisiae deletion strains, locus YJL134W, strain LCB3, stronger effect = lower value 0.984 | S. cerevisiae deletion strains, locus YJL168C, strain set2, stronger effect = lower value 0.986 | S. cerevisiae deletion strains, locus YJL187C, strain SWE1 (second series), stronger effect = lower value 1.01 | S. cerevisiae deletion strains, locus YJR043C, strain POL32, stronger effect = lower value 0.98 | S. cerevisiae deletion strains, locus YJR075W, strain HOC1, stronger effect = lower value 1.01 | S. cerevisiae deletion strains, locus YKL009W, strain mrt4, stronger effect = lower value 0.971 | S. cerevisiae deletion strains, locus YKL068W, stronger effect = lower value 1 | S. cerevisiae deletion strains, locus YKL085W, strain MDH1 (second series), stronger effect = lower value 0.992 | S. cerevisiae deletion strains, locus YKL085W, strain MDH1, stronger effect = lower value 0.992 | S. cerevisiae deletion strains, locus YKL190W, strain CNB1, stronger effect = lower value 1 | S. cerevisiae deletion strains, locus YKR001C, strain vps1, stronger effect = lower value 1.01 | S. cerevisiae deletion strains, locus YLR039C, strain RIC1, stronger effect = lower value 0.929 | S. cerevisiae deletion strains, locus YLR058C, strain SHM2, stronger effect = lower value 0.984 | S. cerevisiae deletion strains, locus YLR102C, strain apc9, stronger effect = lower value 0.979 | S. cerevisiae deletion strains, locus YLR262C, strain YPT6, stronger effect = lower value 0.975 | S. cerevisiae deletion strains, locus YLR268W, strain sec22, stronger effect = lower value 1 | S. cerevisiae deletion strains, locus YLR330W, strain CHS5, stronger effect = lower value 0.989 | S. cerevisiae deletion strains, locus YLR342W, strain FKS1 (second series), stronger effect = lower value 0.941 | S. cerevisiae deletion strains, locus YLR371W, strain rom2, stronger effect = lower value 0.977 | S. cerevisiae deletion strains, locus YLR418C, strain cdc73, stronger effect = lower value 0.988 | S. cerevisiae deletion strains, locus YML016C, strain PPZ1, stronger effect = lower value 0.993 | S. cerevisiae deletion strains, locus YML032C, strain rad52, stronger effect = lower value 0.976 | S. cerevisiae deletion strains, locus YML124C, strain tub3, stronger effect = lower value 0.996 | S. cerevisiae deletion strains, locus YMR078C, strain ctf18, stronger effect = lower value 0.97 | S. cerevisiae deletion strains, locus YMR223W, strain ubp8, stronger effect = lower value 0.981 | S. cerevisiae deletion strains, locus YMR263W, strain SAP30, stronger effect = lower value 1.03 | [5] 0.909 | S. cerevisiae deletion strains, locus YNL067W, strain RPL9B, stronger effect = lower value 1.03 | [6] 0.995 | [7] 1.04 | S. cerevisiae deletion strains, locus YNL233W, strain BNI4, stronger effect = lower value 0.999 | S. cerevisiae deletion strains, locus YNL250W, strain rad50, stronger effect = lower value 0.974 | S. cerevisiae deletion strains, locus YNL271C, strain bni1, stronger effect = lower value 0.988 | S. cerevisiae deletion strains, locus YNL298W, strain CLA4, stronger effect = lower value 0.985 | S. cerevisiae deletion strains, locus YNL307C, strain MCK1, stronger effect = lower value 0.965 | [8] 0.986 | S. cerevisiae deletion strains, locus YNR052C, strain pop2, stronger effect = lower value 0.987 | S. cerevisiae deletion strains, locus YOL006C, strain TOP1, stronger effect = lower value 0.977 | S. cerevisiae deletion strains, locus YOL012C, strain htz1 1.14 | S. cerevisiae deletion strains, locus YOL147C, strain pex11, stronger effect = lower value 0.996 | S. cerevisiae deletion strains, locus YOR061W, strain CKA2, stronger effect = lower value 0.994 | S. cerevisiae deletion strains, locus YOR069W, strain VPS5, stronger effect = lower value 0.963 | S. cerevisiae deletion strains, locus YOR136W, strain idh2, stronger effect = lower value 0.981 | S. cerevisiae deletion strains, locus YOR144C, strain elg1, stronger effect = lower value 0.998 | S. cerevisiae deletion strains, locus YOR184W, strain ser1, stronger effect = lower value 0.959 | S. cerevisiae deletion strains, locus YOR316C, strain cot1, stronger effect = lower value 0.987 | S. cerevisiae deletion strains, locus YPL055C, strain LGE1, stronger effect = lower value 1.04 | [9] 0.994 | S. cerevisiae deletion strains, locus YPR119W, strain clb2, stronger effect = lower value 0.992 | S. cerevisiae deletion strains, locus YPR141C, strain kar3, stronger effect = lower value 0.985 | S. cerevisiae deletion strains, locus YPR163C, strain tif3, stronger effect = lower value 0.992 | S. cerevisiae deletion strains, locus YPR167C, strain met16, stronger effect = lower value 0.992 | S. cerevisiae deletion strains, strain wtn01, stronger effect = lower value 0.996 | S. cerevisiae strains, strain wild type, stronger effect = lower value 0.983

CC[C@H](CO)Nc1nc(NCc2ccccc2)c2ncn(C(C)C)c2n1
inactive: [1] 1.01 | S. cerevisiae deletion strains, locus YAL040C, strain CLN3, stronger effect = lower value 0.992 | S. cerevisiae deletion strains, locus YCL061C, strain MRC1 (second series), stronger effect = lower value 1 | [2] 0.992 | S. cerevisiae deletion strains, locus YDR363W, strain ESC2, stronger effect = lower value 0.991 | S. cerevisiae deletion strains, locus YER002W, strain NOP16, stronger effect = lower value 1.03 | [3] 0.995 | [4] 1.04 | [5] 0.967 | [6] 1.03 | [7] 1 | S. cerevisiae deletion strains, locus YNL175C, strain NOP13, stronger effect = lower value 1 | S. cerevisiae deletion strains, locus YNL197C, strain WHI3, stronger effect = lower value 1 | S. cerevisiae deletion strains, locus YNL224C, strain SQS1, stronger effect = lower value 1.01 | [8] 1.02 | S. cerevisiae deletion strains, locus YOR083W, strain WHI5 (second series), stronger effect = lower value 1.01 | [9] 0.997
